Results published in paper PMC11006913.
Residue numbers refer to the chain shown, from its start.

Key:
Assay in all cases: PBM; 200 nM protein, PBS
Conditions in all cases: dsDNA, one strand shown
VENTX [1] = biological target: T1, VENTX (Homo sapiens, UniProt O95231 78-163, R121Q)
T1 sequence: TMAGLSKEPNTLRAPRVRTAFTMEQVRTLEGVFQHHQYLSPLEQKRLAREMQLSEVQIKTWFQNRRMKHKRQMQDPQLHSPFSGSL

HOXB9 [2] = biological target: HOXB9 (Homo sapiens, UniProt P17482 171-250, T197M)
VENTX [3] = biological target: T2, VENTX (Homo sapiens, UniProt O95231 78-163)
T2 sequence: T1 sequence with Q44R

ALX4 [4] = biological target: ALX4 (Homo sapiens, UniProt Q9H161 200-286)
VENTX [5] = biological target: T3, VENTX (Homo sapiens, UniProt O95231 78-163, Y115F)
T3 sequence: T1 sequence with Y38F, Q44R

ALX4 [6] = biological target: ALX4 (Homo sapiens, UniProt Q9H161 200-286, Q225E)
HOXA2 [7] = biological target: HOXA2 (Homo sapiens, UniProt O43364 129-215, R185T)
HOXB9 [8] = biological target: HOXB9 (Homo sapiens, UniProt P17482 171-250)
HOXA2 [9] = biological target: HOXA2 (Homo sapiens, UniProt O43364 129-215, R185K)
VAX1 [10] = biological target: VAX1 (Homo sapiens, UniProt Q5SQQ9 86-172)
HOXB9 [11] = biological target: HOXB9 (Homo sapiens, UniProt P17482 171-250, R186Q)
VAX1 [12] = biological target: VAX1 (Homo sapiens, UniProt Q5SQQ9 86-172, T142I)
HOXA2 [13] = biological target: HOXA2 (Homo sapiens, UniProt O43364 129-215, Y150S)
HOXA2 [14] = biological target: HOXA2 (Homo sapiens, UniProt O43364 129-215)
VAX1 [15] = biological target: VAX1 (Homo sapiens, UniProt Q5SQQ9 86-172, K157R)
HOXA4 [16] = biological target: HOXA4 (Homo sapiens, UniProt Q00056 201-287, W262R)
HOXC9 [17] = biological target: HOXC9 (Homo sapiens, UniProt P31274 178-260, K195R)
HOXA7 [18] = biological target: HOXA7 (Homo sapiens, UniProt P31268 116-202)
HOXB6 [19] = biological target: HOXB6 (Homo sapiens, UniProt P17509 132-218, K202E)
HOXA4 [20] = biological target: HOXA4 (Homo sapiens, UniProt Q00056 201-287, R217L)
HOXC9 [21] = biological target: HOXC9 (Homo sapiens, UniProt P31274 178-260)
HOXC9 [22] = biological target: HOXC9 (Homo sapiens, UniProt P31274 178-260, R193K)
HOXA4 [23] = biological target: HOXA4 (Homo sapiens, UniProt Q00056 201-287)
HOXC10 = HOXC10 (Homo sapiens, UniProt Q9NYD6 254-340, K271E)
HOXC9 [24] = biological target: HOXC9 (Homo sapiens, UniProt P31274 178-260, R222W)
HOXA7 [25] = biological target: HOXA7 (Homo sapiens, UniProt P31268 116-202, W177C)
HOXA4 [26] = biological target: HOXA4 (Homo sapiens, UniProt Q00056 201-287, W262F)
HOXB6 [27] = biological target: HOXB6 (Homo sapiens, UniProt P17509 132-218)
HOXB6 (Homo sapiens, UniProt P17509 132-218), sequence (P17509 132-218): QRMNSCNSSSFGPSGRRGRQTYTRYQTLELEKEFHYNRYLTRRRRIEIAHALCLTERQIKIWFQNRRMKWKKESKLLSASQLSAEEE

HOXA2 (Homo sapiens, UniProt O43364 129-215), sequence (O43364 129-215): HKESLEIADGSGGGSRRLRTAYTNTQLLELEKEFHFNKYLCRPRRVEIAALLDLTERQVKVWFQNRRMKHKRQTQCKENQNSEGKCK
HOXA2 (Homo sapiens, UniProt O43364 129-215, Y150S), sequence (O43364 129-215 Y150S): as the sequence (O43364 129-215) above, with Y22S counted along it
HOXA2 (Homo sapiens, UniProt O43364 129-215, R185T), sequence (O43364 129-215 R185T): as the sequence (O43364 129-215) above, with R57T counted along it
HOXA2 (Homo sapiens, UniProt O43364 129-215, R185K), sequence (O43364 129-215 R185K): as the sequence (O43364 129-215) above, with R57K counted along it
HOXB9 (Homo sapiens, UniProt P17482 171-250), sequence (P17482 171-250): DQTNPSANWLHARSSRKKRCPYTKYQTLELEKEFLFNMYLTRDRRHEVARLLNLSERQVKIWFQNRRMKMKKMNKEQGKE
HOXB6 (Homo sapiens, UniProt P17509 132-218, K202E), sequence (P17509 132-218 K202E): as the sequence (P17509 132-218) above, with K71E counted along it
VAX1 (Homo sapiens, UniProt Q5SQQ9 86-172), sequence (Q5SQQ9 86-172): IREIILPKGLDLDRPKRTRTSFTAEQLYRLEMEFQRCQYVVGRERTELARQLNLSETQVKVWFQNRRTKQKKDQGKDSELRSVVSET
VAX1 (Homo sapiens, UniProt Q5SQQ9 86-172, K157R), sequence (Q5SQQ9 86-172 K157R): as the sequence (Q5SQQ9 86-172) above, with K72R counted along it
HOXB9 (Homo sapiens, UniProt P17482 171-250, T197M), sequence (P17482 171-250 T197M): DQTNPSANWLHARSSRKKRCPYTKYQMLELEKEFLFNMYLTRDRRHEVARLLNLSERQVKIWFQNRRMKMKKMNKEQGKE
HOXC9 (Homo sapiens, UniProt P31274 178-260, K195R), sequence (P31274 178-260 K195R): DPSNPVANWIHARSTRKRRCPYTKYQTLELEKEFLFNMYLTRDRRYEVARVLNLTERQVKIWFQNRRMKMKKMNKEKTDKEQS
HOXC9 (Homo sapiens, UniProt P31274 178-260, R193K), sequence (P31274 178-260 R193K): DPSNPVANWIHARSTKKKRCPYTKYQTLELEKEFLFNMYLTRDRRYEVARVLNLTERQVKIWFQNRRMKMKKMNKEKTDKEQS
HOXC9 (Homo sapiens, UniProt P31274 178-260), sequence (P31274 178-260): as the sequence (P31274 178-260 R193K) above, with K16R counted along it
VAX1 (Homo sapiens, UniProt Q5SQQ9 86-172, T142I), sequence (Q5SQQ9 86-172 T142I): as the sequence (Q5SQQ9 86-172) above, with T57I counted along it
HOXC9 (Homo sapiens, UniProt P31274 178-260, R222W), sequence (P31274 178-260 R222W): as the sequence (P31274 178-260 R193K) above, with K16R, R45W counted along it
HOXB9 (Homo sapiens, UniProt P17482 171-250, R186Q), sequence (P17482 171-250 R186Q): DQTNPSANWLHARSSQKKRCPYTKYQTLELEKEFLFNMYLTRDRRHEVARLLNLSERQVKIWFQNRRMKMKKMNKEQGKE
HOXA4 (Homo sapiens, UniProt Q00056 201-287, R217L), sequence (Q00056 201-287 R217L): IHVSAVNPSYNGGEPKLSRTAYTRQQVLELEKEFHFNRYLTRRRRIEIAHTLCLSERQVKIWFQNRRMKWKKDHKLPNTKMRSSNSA
HOXA7 (Homo sapiens, UniProt P31268 116-202), sequence (P31268 116-202): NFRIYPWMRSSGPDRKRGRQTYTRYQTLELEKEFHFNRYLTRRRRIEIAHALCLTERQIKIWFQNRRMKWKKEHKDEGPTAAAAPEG
HOXA7 (Homo sapiens, UniProt P31268 116-202, W177C), sequence (P31268 116-202 W177C): as the sequence (P31268 116-202) above, with W62C counted along it
HOXC10, sequence (Q9NYD6 254-340 K271E): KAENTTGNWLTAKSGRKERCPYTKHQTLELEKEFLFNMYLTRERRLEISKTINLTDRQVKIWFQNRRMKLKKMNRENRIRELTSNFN
HOXA4 (Homo sapiens, UniProt Q00056 201-287, W262F), sequence (Q00056 201-287 W262F): as the sequence (Q00056 201-287 R217L) above, with L17R, W62F counted along it
ALX4 (Homo sapiens, UniProt Q9H161 200-286, Q225E), sequence (Q9H161 200-286 Q225E): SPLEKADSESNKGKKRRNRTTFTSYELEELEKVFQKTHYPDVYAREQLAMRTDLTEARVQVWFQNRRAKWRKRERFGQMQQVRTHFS
ALX4 (Homo sapiens, UniProt Q9H161 200-286), sequence (Q9H161 200-286): as the sequence (Q9H161 200-286 Q225E) above, with E26Q counted along it
HOXA4 (Homo sapiens, UniProt Q00056 201-287), sequence (Q00056 201-287): as the sequence (Q00056 201-287 R217L) above, with L17R counted along it
HOXA4 (Homo sapiens, UniProt Q00056 201-287, W262R), sequence (Q00056 201-287 W262R): as the sequence (Q00056 201-287 R217L) above, with L17R, W62R counted along it

Sequence: CACGGGGG
- binding signal (VENTX [1]): 7.84 upbm affinity estimate (log intensity, higher = more binding, comparable within an allelic series)
- binding signal (HOXB9 [2]): 8.4 upbm affinity estimate (log intensity, higher = more binding, comparable within an allelic series)
- binding signal (VENTX [3]): 7.81 upbm affinity estimate (log intensity, higher = more binding, comparable within an allelic series)
- binding signal (ALX4 [4]): 7.67 upbm affinity estimate (log intensity, higher = more binding, comparable within an allelic series)
- binding signal (VENTX [5]): 7.86 upbm affinity estimate (log intensity, higher = more binding, comparable within an allelic series)
- binding signal (ALX4 [6]): 7.96 upbm affinity estimate (log intensity, higher = more binding, comparable within an allelic series)
- binding signal (HOXA2 [7]): 7.01 upbm affinity estimate (log intensity, higher = more binding, comparable within an allelic series)
- binding signal (HOXB9 [8]): 8.3 upbm affinity estimate (log intensity, higher = more binding, comparable within an allelic series)
- binding signal (HOXA2 [9]): 10.1 upbm affinity estimate (log intensity, higher = more binding, comparable within an allelic series)
- binding signal (VAX1 [10]): 7.17 upbm affinity estimate (log intensity, higher = more binding, comparable within an allelic series)
- binding signal (HOXB9 [11]): 8.26 upbm affinity estimate (log intensity, higher = more binding, comparable within an allelic series)
- binding signal (VAX1 [12]): 7.14 upbm affinity estimate (log intensity, higher = more binding, comparable within an allelic series)
- binding signal (HOXA2 [13]): 10.4 upbm affinity estimate (log intensity, higher = more binding, comparable within an allelic series)
- binding signal (HOXA2 [14]): 7.04 upbm affinity estimate (log intensity, higher = more binding, comparable within an allelic series)
- binding signal (VAX1 [15]): 7.08 upbm affinity estimate (log intensity, higher = more binding, comparable within an allelic series)

Sequence: CCATTAAC
- binding signal (VENTX [1]): 12.1 upbm affinity estimate (log intensity, higher = more binding, comparable within an allelic series)
- binding signal (HOXB9 [2]): 9.99 upbm affinity estimate (log intensity, higher = more binding, comparable within an allelic series)
- binding signal (HOXA4 [16]): 10.6 upbm affinity estimate (log intensity, higher = more binding, comparable within an allelic series)
- binding signal (HOXC9 [17]): 12.7 upbm affinity estimate (log intensity, higher = more binding, comparable within an allelic series)
- binding signal (VENTX [3]): 12.6 upbm affinity estimate (log intensity, higher = more binding, comparable within an allelic series)
- binding signal (HOXA7 [18]): 11.5 upbm affinity estimate (log intensity, higher = more binding, comparable within an allelic series)
- binding signal (VENTX [5]): 11.7 upbm affinity estimate (log intensity, higher = more binding, comparable within an allelic series)
- binding signal (HOXB6 [19]): 10.1 upbm affinity estimate (log intensity, higher = more binding, comparable within an allelic series)
- binding signal (HOXA2 [7]): 12.1 upbm affinity estimate (log intensity, higher = more binding, comparable within an allelic series)
- binding signal (HOXA4 [20]): 12 upbm affinity estimate (log intensity, higher = more binding, comparable within an allelic series)
- binding signal (HOXB9 [8]): 11.7 upbm affinity estimate (log intensity, higher = more binding, comparable within an allelic series)
- binding signal (HOXC9 [21]): 12.7 upbm affinity estimate (log intensity, higher = more binding, comparable within an allelic series)
- binding signal (HOXC9 [22]): 12.7 upbm affinity estimate (log intensity, higher = more binding, comparable within an allelic series)
- binding signal (HOXA2 [9]): 13.1 upbm affinity estimate (log intensity, higher = more binding, comparable within an allelic series)
- binding signal (HOXA4 [23]): 13.8 upbm affinity estimate (log intensity, higher = more binding, comparable within an allelic series)
- binding signal (HOXC10): 11.9 upbm affinity estimate (log intensity, higher = more binding, comparable within an allelic series)
- binding signal (HOXB9 [11]): 11.6 upbm affinity estimate (log intensity, higher = more binding, comparable within an allelic series)
- binding signal (HOXC9 [24]): 11 upbm affinity estimate (log intensity, higher = more binding, comparable within an allelic series)
- binding signal (HOXA2 [13]): 10.7 upbm affinity estimate (log intensity, higher = more binding, comparable within an allelic series)
- binding signal (HOXA7 [25]): 8.86 upbm affinity estimate (log intensity, higher = more binding, comparable within an allelic series)
- binding signal (HOXA4 [26]): 11.5 upbm affinity estimate (log intensity, higher = more binding, comparable within an allelic series)
- binding signal (HOXA2 [14]): 12 upbm affinity estimate (log intensity, higher = more binding, comparable within an allelic series)
- binding signal (HOXB6 [27]): 12 upbm affinity estimate (log intensity, higher = more binding, comparable within an allelic series)

Sequence: CCCCTCGG
- binding signal (VENTX [1]): 8.03 upbm affinity estimate (log intensity, higher = more binding, comparable within an allelic series)
- binding signal (HOXC9 [17]): 9.54 upbm affinity estimate (log intensity, higher = more binding, comparable within an allelic series)
- binding signal (VENTX [3]): 7.93 upbm affinity estimate (log intensity, higher = more binding, comparable within an allelic series)
- binding signal (VENTX [5]): 8.04 upbm affinity estimate (log intensity, higher = more binding, comparable within an allelic series)
- binding signal (HOXB6 [19]): 8.78 upbm affinity estimate (log intensity, higher = more binding, comparable within an allelic series)
- binding signal (HOXA2 [7]): 7.19 upbm affinity estimate (log intensity, higher = more binding, comparable within an allelic series)
- binding signal (HOXC9 [21]): 9.64 upbm affinity estimate (log intensity, higher = more binding, comparable within an allelic series)
- binding signal (HOXC9 [22]): 9.54 upbm affinity estimate (log intensity, higher = more binding, comparable within an allelic series)
- binding signal (HOXA2 [9]): 10.3 upbm affinity estimate (log intensity, higher = more binding, comparable within an allelic series)
- binding signal (VAX1 [10]): 7.12 upbm affinity estimate (log intensity, higher = more binding, comparable within an allelic series)
- binding signal (HOXC9 [24]): 9.5 upbm affinity estimate (log intensity, higher = more binding, comparable within an allelic series)
- binding signal (VAX1 [12]): 7.07 upbm affinity estimate (log intensity, higher = more binding, comparable within an allelic series)
- binding signal (HOXA2 [13]): 10.4 upbm affinity estimate (log intensity, higher = more binding, comparable within an allelic series)
- binding signal (HOXA2 [14]): 7.11 upbm affinity estimate (log intensity, higher = more binding, comparable within an allelic series)
- binding signal (VAX1 [15]): 7.1 upbm affinity estimate (log intensity, higher = more binding, comparable within an allelic series)
- binding signal (HOXB6 [27]): 8.89 upbm affinity estimate (log intensity, higher = more binding, comparable within an allelic series)
